# Several values for one entry are separate records, joined by “and”; a condition that tells them apart may be missing. Equal values may be shown once.
# How the values were obtained:
# [1] = molecular target: Ribosomal protein S6 kinase alpha-6 (Homo sapiens) (UniProt Q9UK32); settings: at 1 µM;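 further: each value is a mean inhibition of RSK4 from a GSK PKIS panel screen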
# [2] = molecular target: T1, Serine/threonine-protein kinase Sgk1 (Homo sapiens) (UniProt O00141); settings: at 0.1 µM
# T1 sequence (whole entry): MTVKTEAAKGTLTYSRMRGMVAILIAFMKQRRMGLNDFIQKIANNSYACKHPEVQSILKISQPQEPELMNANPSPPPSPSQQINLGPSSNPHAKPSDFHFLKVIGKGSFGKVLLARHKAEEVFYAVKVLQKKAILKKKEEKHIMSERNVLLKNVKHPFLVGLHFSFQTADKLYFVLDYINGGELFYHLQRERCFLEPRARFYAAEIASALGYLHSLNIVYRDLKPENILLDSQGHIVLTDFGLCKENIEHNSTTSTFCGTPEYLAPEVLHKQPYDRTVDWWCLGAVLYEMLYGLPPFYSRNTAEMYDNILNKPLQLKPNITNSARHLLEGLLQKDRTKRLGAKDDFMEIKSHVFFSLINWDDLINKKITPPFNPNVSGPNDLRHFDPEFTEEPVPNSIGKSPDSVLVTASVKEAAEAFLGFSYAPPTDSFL
# [3] = molecular target: T1, Serine/threonine-protein kinase Sgk1 (Homo sapiens); settings: at 1 µM
# [4] = molecular target: T2, Serine/threonine-protein kinase Sgk2 (Homo sapiens) (UniProt Q9HBY8); settings: at 0.1 µM
# T2 sequence (whole entry): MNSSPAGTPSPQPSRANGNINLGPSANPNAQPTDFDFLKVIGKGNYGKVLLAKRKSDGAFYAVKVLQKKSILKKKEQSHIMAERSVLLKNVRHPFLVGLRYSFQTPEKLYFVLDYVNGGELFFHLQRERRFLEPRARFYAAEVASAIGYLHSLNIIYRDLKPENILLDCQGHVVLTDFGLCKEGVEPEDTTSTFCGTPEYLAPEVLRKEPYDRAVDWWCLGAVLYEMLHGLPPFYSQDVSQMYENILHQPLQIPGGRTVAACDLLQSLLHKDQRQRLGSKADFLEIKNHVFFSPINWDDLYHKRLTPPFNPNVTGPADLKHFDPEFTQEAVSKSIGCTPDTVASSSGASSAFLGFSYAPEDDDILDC
# [5] = molecular target: T2, Serine/threonine-protein kinase Sgk2 (Homo sapiens); settings: at 1 µM
# [6] = molecular target: T3, Serine/threonine-protein kinase Sgk3 (Homo sapiens) (UniProt Q96BR1); settings: at 0.1 µM
# T3 sequence (whole entry): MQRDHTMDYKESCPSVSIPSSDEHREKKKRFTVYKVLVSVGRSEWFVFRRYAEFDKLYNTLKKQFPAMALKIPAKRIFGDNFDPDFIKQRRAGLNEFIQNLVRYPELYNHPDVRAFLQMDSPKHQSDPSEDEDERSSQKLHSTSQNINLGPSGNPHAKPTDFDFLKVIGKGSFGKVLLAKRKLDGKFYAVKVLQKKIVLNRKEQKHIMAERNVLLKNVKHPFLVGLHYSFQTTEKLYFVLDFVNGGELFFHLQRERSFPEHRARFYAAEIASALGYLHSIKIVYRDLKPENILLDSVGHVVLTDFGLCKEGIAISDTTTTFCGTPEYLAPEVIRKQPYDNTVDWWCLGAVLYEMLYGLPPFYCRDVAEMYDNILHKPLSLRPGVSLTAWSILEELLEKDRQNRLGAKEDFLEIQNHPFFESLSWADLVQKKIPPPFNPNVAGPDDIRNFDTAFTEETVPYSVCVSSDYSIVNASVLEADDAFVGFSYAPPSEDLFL
# [7] = molecular target: T3, Serine/threonine-protein kinase Sgk3 (Homo sapiens); settings: at 1 µM
# [8] = molecular target: 5'-AMP-activated protein kinase catalytic subunit alpha-1 (Homo sapiens) (UniProt Q13131); settings: at 0.1 µM
# 5'-AMP-activated protein kinase catalytic subunit alpha-1 (Homo sapiens), sequence (Q13131 whole entry, looked up): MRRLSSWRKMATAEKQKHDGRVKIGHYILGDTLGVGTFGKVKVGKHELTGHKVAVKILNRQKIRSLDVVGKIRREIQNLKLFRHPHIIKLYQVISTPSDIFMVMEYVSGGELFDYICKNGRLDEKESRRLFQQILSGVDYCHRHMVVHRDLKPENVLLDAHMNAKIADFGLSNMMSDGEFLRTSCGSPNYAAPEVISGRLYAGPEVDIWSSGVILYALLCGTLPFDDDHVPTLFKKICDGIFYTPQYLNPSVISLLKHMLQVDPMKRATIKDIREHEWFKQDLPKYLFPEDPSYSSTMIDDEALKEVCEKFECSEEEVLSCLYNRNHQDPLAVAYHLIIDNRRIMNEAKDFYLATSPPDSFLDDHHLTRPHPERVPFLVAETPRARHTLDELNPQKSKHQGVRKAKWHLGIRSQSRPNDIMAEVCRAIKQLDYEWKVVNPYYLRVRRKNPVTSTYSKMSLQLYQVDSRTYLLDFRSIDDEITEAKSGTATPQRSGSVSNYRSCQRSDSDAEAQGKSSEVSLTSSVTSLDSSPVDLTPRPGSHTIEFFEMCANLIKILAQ
# [9] = molecular target: 5'-AMP-activated protein kinase catalytic subunit alpha-1 (Homo sapiens) (UniProt Q13131); settings: at 1 µM
# [10] = molecular target: 5'-AMP-activated protein kinase catalytic subunit alpha-2 (Homo sapiens) (UniProt P54646); settings: at 0.1 µM
# 5'-AMP-activated protein kinase catalytic subunit alpha-2 (Homo sapiens), sequence (P54646 whole entry, looked up): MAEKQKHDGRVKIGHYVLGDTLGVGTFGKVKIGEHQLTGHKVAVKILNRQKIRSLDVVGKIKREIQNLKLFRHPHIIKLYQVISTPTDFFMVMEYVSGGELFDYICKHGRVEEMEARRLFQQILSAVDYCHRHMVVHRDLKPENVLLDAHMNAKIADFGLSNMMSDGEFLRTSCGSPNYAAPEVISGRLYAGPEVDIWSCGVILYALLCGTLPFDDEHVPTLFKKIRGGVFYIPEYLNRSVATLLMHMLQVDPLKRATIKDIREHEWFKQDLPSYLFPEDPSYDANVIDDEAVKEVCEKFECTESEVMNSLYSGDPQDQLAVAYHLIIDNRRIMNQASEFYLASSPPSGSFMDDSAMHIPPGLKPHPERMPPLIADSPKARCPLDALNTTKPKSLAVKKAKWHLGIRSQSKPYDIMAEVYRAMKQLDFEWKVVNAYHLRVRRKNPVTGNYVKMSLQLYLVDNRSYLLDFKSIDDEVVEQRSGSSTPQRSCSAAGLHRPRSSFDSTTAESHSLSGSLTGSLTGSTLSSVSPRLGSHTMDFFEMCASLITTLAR
# [11] = molecular target: 5'-AMP-activated protein kinase catalytic subunit alpha-2 (Homo sapiens) (UniProt P54646); settings: at 1 µM
# [12] = molecular target: T4, NUAK family SNF1-like kinase 1 (Homo sapiens) (UniProt O60285); settings: at 0.1 µM
# T4 sequence (whole entry): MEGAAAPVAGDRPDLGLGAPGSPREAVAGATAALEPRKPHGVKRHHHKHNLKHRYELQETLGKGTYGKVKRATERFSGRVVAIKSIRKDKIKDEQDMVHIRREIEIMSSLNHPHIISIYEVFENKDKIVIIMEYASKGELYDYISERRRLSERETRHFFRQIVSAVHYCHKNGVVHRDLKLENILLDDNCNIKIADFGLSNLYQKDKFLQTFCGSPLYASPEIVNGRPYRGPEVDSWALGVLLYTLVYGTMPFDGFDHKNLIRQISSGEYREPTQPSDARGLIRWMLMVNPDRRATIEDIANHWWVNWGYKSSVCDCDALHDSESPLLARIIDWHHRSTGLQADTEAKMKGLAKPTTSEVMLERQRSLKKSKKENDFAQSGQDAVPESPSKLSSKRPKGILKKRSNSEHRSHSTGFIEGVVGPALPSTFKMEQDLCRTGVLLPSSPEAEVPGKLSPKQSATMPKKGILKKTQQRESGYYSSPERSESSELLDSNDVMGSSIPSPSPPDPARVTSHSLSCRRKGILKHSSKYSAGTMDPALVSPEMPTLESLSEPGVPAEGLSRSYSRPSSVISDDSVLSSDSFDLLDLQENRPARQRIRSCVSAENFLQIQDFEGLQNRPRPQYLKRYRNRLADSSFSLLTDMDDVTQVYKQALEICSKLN
# [13] = molecular target: T4, NUAK family SNF1-like kinase 1 (Homo sapiens); settings: at 1 µM
# [14] = molecular target: T5, Serine/threonine-protein kinase BRSK1 (Homo sapiens) (UniProt Q8TDC3); settings: at 0.1 µM
# T5 sequence (whole entry): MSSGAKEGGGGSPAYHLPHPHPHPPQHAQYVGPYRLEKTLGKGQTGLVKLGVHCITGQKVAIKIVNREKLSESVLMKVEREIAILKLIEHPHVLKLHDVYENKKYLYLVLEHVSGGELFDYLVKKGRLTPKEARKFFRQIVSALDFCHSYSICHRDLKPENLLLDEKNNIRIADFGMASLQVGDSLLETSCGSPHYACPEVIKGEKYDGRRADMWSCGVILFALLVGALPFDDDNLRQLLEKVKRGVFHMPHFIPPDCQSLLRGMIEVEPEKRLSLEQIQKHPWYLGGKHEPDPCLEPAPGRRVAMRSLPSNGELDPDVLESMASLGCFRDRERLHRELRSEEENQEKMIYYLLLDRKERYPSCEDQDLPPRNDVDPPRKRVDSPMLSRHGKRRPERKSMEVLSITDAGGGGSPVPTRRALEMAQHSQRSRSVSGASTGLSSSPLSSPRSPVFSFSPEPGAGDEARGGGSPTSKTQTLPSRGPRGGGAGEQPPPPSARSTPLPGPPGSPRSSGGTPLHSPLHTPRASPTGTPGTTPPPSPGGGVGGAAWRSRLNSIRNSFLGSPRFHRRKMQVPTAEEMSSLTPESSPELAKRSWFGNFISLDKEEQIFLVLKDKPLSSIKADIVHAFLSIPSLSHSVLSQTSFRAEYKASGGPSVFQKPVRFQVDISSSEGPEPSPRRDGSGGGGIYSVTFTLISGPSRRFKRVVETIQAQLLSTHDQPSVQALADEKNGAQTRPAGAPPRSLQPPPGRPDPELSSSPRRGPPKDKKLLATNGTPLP
# [15] = molecular target: T5, Serine/threonine-protein kinase BRSK1 (Homo sapiens); settings: at 1 µM
# [16] = molecular target: T6, Serine/threonine-protein kinase BRSK2 (Homo sapiens) (UniProt Q8IWQ3); settings: at 0.1 µM
# T6 sequence (whole entry): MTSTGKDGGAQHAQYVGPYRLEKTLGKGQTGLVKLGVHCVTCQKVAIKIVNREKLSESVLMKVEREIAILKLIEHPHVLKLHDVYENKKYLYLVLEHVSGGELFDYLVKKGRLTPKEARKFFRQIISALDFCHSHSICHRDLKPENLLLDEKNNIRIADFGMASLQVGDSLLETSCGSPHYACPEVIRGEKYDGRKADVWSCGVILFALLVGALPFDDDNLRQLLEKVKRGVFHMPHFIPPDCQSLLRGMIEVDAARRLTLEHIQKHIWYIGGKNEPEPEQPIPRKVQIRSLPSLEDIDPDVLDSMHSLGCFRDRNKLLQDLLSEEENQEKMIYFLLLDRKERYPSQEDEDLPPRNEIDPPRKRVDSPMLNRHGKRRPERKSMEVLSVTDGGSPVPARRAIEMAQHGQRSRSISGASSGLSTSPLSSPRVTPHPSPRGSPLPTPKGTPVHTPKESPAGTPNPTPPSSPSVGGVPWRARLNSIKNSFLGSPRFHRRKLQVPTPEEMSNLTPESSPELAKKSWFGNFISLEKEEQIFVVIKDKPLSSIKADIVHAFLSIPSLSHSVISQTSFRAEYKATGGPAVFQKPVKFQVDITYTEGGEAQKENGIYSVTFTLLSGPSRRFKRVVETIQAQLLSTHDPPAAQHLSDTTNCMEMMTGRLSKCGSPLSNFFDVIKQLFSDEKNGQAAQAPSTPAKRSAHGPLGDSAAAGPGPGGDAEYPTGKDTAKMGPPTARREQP
# [17] = molecular target: T6, Serine/threonine-protein kinase BRSK2 (Homo sapiens); settings: at 1 µM
# [18] = molecular target: Calcium/calmodulin-dependent protein kinase type 1D (Homo sapiens) (UniProt Q8IU85); settings: at 0.1 µM
# Calcium/calmodulin-dependent protein kinase type 1D (Homo sapiens), sequence (Q8IU85 whole entry, looked up): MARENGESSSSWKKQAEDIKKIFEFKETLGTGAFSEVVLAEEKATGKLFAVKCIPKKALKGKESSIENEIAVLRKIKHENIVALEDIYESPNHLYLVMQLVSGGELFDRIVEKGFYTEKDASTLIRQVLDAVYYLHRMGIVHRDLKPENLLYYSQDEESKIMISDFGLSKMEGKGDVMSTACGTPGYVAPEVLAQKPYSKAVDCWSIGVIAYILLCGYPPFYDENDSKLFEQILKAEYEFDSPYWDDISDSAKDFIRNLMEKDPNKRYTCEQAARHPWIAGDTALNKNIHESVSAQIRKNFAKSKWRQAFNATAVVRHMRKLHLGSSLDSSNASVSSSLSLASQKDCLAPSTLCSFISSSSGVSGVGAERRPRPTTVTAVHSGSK
# [19] = molecular target: Calcium/calmodulin-dependent protein kinase type 1D (Homo sapiens) (UniProt Q8IU85); settings: at 1 µM
# [20] = molecular target: Calcium/calmodulin-dependent protein kinase type II subunit alpha (Homo sapiens) (UniProt Q9UQM7); settings: at 0.1 µM;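 further: reported values are averages (mean inhibition of CAMK2A)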
# Calcium/calmodulin-dependent protein kinase type II subunit alpha (Homo sapiens), sequence (Q9UQM7 whole entry): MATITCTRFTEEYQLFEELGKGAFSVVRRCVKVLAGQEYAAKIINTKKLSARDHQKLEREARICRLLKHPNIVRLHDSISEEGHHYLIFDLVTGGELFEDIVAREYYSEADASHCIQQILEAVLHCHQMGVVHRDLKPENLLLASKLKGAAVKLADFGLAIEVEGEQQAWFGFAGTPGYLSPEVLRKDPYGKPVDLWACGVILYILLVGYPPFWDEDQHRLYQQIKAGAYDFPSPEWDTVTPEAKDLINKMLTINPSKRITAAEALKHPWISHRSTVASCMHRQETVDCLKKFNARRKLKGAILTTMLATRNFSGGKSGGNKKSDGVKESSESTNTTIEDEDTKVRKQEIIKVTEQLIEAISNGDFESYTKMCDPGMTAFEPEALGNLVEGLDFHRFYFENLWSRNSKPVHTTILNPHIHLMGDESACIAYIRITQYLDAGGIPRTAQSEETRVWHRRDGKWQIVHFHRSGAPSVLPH
# Ribosomal protein S6 kinase alpha-6 (Homo sapiens), sequence (Q9UK32 whole entry): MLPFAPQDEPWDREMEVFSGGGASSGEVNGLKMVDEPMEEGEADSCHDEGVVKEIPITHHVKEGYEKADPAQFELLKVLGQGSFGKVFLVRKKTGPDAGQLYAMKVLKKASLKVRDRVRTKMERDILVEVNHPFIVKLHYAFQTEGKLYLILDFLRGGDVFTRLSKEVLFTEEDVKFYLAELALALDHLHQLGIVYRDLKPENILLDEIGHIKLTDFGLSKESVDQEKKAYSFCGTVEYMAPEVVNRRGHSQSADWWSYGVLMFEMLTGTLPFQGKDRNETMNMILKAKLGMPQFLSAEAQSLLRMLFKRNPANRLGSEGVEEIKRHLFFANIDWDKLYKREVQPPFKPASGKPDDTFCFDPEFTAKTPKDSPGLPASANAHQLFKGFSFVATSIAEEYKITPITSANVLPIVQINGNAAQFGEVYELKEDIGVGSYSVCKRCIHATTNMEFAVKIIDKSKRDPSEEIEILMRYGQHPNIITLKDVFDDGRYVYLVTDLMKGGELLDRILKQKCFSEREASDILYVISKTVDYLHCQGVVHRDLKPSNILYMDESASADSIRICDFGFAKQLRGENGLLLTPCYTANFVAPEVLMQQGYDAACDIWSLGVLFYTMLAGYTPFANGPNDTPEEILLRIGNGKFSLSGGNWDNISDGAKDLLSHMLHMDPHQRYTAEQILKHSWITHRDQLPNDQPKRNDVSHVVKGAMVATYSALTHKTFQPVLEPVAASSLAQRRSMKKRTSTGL
Compound,inhibition [1],inhibition [2],inhibition [3],inhibition [4],inhibition [5],inhibition [6],inhibition [7],inhibition [8],inhibition [9],inhibition [10],inhibition [11],inhibition [12],inhibition [13],inhibition [14],inhibition [15],inhibition [16],inhibition [17],inhibition [18],inhibition [19],inhibition [20]
COc1c(C(N)=O)cc(-c2ccc(Cl)cc2)cc1-c1ccc(S(N)(=O)=O)cc1,3.2%,0.41%,2.71%,5.14%,5%,1.37%,3%,1.83%,4.47%,7.86%,3.24%,0.82%,1.1%,3.28%,-0.57%,-0.02%,1.59%,0.45%,3.09%,3.01%
CC1=C(C(=O)Nc2ccc3[nH]nc(C)c3c2)C(c2ccc(C(F)(F)F)cc2)CC(=O)N1 (stereo not given),18.9%,2.07%,7.21%,0.38%,5.99%,1.33%,6.15%,4.08%,24.4%,-0.12%,7.41%,6.8%,31.1%,4.32%,21.3%,6.42%,32.6%,0.54%,2.58%,1.45%
Cc1nnc(-c2cccc(-c3ccc(C(=O)NCC4CC4)cc3)c2)o1,2.8%,4.47%,10.8%,2.96%,7.09%,3.56%,7.89%,5.16%,6.56%,0.86%,4.4%,3.1%,2.61%,0.57%,2.35%,6.6%,3.96%,-0.22%,0.22%,5.78%
Nc1nonc1-c1nc2cnccc2n1C1CC1,39.3% and 40.7%,2.58% and 2.55%,12.5% and 16.1%,8.13% and 8.47%,50.4% and 54.2%,20% and 22.1%,61.8% and 65.5%,5.9% and 3.15%,14.3% and 11.5%,1.84% and 3.94%,7.08% and 5.85%,5% and 1.55%,13.1% and 10.2%,5.76% and 4.57%,21.7% and 18.1%,8.42% and 4.02%,27.9% and 27.1%,0.19% and 0.41%,1.1% and 0.69%,4.16% and 0.57%
COc1cc(N2CCN(C(C)C)CC2)ccc1Nc1nc(Nc2cccc3ncccc23)c2cc[nH]c2n1,2.88%,1.18%,-0.91%,-3.32%,-0.85%,0.42%,0.55%,0.27%,0.86%,0.57%,0.77%,13.2%,47.5%,-0.07%,0.86%,-0.35%,-0.59%,1.82%,17.8%,-2.58%
CS(=O)(=O)Nc1ccc(-c2ccc3c(NC(=O)C4CC4)n[nH]c3c2)cc1,3.46%,3.96%,2.95%,0.2%,4.06%,2.22%,0.14%,3.58%,6.37%,10.3%,40%,-6.19%,2.46%,3.42%,5.22%,2.03%,4.96%,0.46%,1.58%,4.36%
CC1(C)CC(n2cnc(-c3ccc(F)cc3)c2-c2ccnc(N)n2)CC(C)(C)N1,0.95%,1.68%,5.28%,-3.17%,-3.03%,1.34%,1.32%,0.3%,1.1%,3.69%,0.53%,0.87%,1.37%,1.5%,4.7%,1.41%,5.87%,-0.53%,2.41%,-2.87%
Cc1c2ccc(N(C)c3ccnc(Nc4cccc(S(N)(=O)=O)c4)n3)cc2nn1C,4.77%,3.85%,4.14%,2.67%,3.7%,4.44%,8.06%,3.77%,4.2%,3.67%,5.34%,10.9%,46.2%,3.47%,3.4%,1.95%,2.47%,0.58%,2.6%,3.49%
COc1ccc2ncn(-c3cc(O[C@H](C)c4ccccc4C(F)(F)F)c(C(N)=O)s3)c2c1,9.8%,0.33%,0.95%,-1.23%,0.53%,-0.12%,0.72%,-0.57%,3.14%,0.8%,2.72%,5.12%,43.5%,2.49%,25.8%,6.06%,36.5%,0.14%,1.96%,-1.63%
